According to PubChem BioAssay AID1159580 (chemical genetic matrix, 2015):
Values joined by “and” are separate entries in the source; they are usually repeats but may differ in a detail not shown here. Equal entries are not always repeated. In all, about 5,500 compounds went through this assay and about 2,000 (36%) were called active. Another 18% or so got no clear call; they are omitted. No stated cut-off is given here; in the data, active means normalized growth mostly below about 0.91 (no sharp cut-off); inconclusive means no clear call, values can overlap the other calls; inactive means mostly above about 0.92. Some of the results follow.

Assay: chemical genetic growth profiling, strain panel (AID 1159580);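 further: tested at 20 µM; growth read once vehicle control cultures reached saturation at 30 °C; 1 = growth at the plate median or of vehicle wells; lower values mean less growth of the strain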
Conditions: growth OD

Measured: normalized growth

CN1CCN2c3ccccc3Cc3ccccc3C2C1 (stereo unspecified)
inactive: S. cerevisiae deletion strains, locus YJR075W, strain HOC1, active compounds read low 1 and 0.97 | S. cerevisiae deletion strains, locus YKL009W, strain mrt4, active compounds read low 0.999 | S. cerevisiae deletion strains, locus YKL068W, active compounds read low 0.991 | S. cerevisiae deletion strains, locus YKL085W, strain MDH1 (second series), active compounds read low 0.987 | S. cerevisiae deletion strains, locus YKL085W, strain MDH1, active compounds read low 0.987 | S. cerevisiae deletion strains, locus YKL160W, strain elf1, active compounds read low 0.989 | S. cerevisiae deletion strains, locus YKL190W, strain CNB1, active compounds read low 1.02 | S. cerevisiae deletion strains, locus YKR001C, strain vps1, active compounds read low 0.976 | S. cerevisiae deletion strains, locus YKR026C, strain gcn3, active compounds read low 1 | S. cerevisiae deletion strains, locus YKR091W, strain srl3, active compounds read low 1.01 | S. cerevisiae deletion strains, locus YLL001W, strain dnm1, active compounds read low 0.982 | S. cerevisiae deletion strains, locus YLL026W, active compounds read low 0.997 | S. cerevisiae deletion strains, locus YLL041C, strain sdh2, active compounds read low 1 | S. cerevisiae deletion strains, locus YLR027C, strain aat2, active compounds read low 1 | S. cerevisiae deletion strains, locus YLR039C, strain RIC1, active compounds read low 1.03 | S. cerevisiae deletion strains, locus YLR058C, strain SHM2, active compounds read low 1.01 | S. cerevisiae deletion strains, locus YLR102C, strain apc9, active compounds read low 0.994 | S. cerevisiae deletion strains, locus YLR113W, strain HOG1, active compounds read low 0.996 | S. cerevisiae deletion strains, locus YLR221C, strain rsa3, active compounds read low 0.993 | S. cerevisiae deletion strains, locus YLR258W, strain gsy2, active compounds read low 0.987 | S. cerevisiae deletion strains, locus YLR262C, strain YPT6 (second series), active compounds read low 0.991 | S. cerevisiae deletion strains, locus YLR262C, strain YPT6, active compounds read low 1.05 | S. cerevisiae deletion strains, locus YLR268W, strain sec22, active compounds read low 0.974 | S. cerevisiae deletion strains, locus YLR320W, strain mms22, active compounds read low 0.985 | S. cerevisiae deletion strains, locus YLR330W, strain CHS5, active compounds read low 1.01 | S. cerevisiae deletion strains, locus YLR342W, strain FKS1 (second series), active compounds read low 0.985 | S. cerevisiae deletion strains, locus YLR342W, strain FKS1, active compounds read low 0.999 | S. cerevisiae deletion strains, locus YLR357W, strain rsc2, active compounds read low 1.01 | S. cerevisiae deletion strains, locus YLR370C, strain arc18, active compounds read low 1 | S. cerevisiae deletion strains, locus YLR371W, strain rom2, active compounds read low 1 | S. cerevisiae deletion strains, locus YLR384C, strain iki3, active compounds read low 1 | S. cerevisiae deletion strains, locus YLR418C, strain cdc73, active compounds read low 0.989 | S. cerevisiae deletion strains, locus YML016C, strain PPZ1, active compounds read low 1.01 | S. cerevisiae deletion strains, locus YML032C, strain rad52, active compounds read low 1 | S. cerevisiae deletion strains, locus YML120C, strain ndi1, active compounds read low 1 | S. cerevisiae deletion strains, locus YML124C, strain tub3, active compounds read low 0.994 | S. cerevisiae deletion strains, locus YMR058W, strain fet3, active compounds read low 1.01 | S. cerevisiae deletion strains, locus YMR078C, strain ctf18, active compounds read low 0.987 | S. cerevisiae deletion strains, locus YMR125W, strain sto1, active compounds read low 1 | S. cerevisiae deletion strains, locus YMR129W, active compounds read low 0.981 | S. cerevisiae deletion strains, locus YMR205C, strain PFK2, active compounds read low 0.982 | S. cerevisiae deletion strains, locus YMR223W, strain ubp8, active compounds read low 0.986 | S. cerevisiae deletion strains, locus YMR231W, strain pep5, active compounds read low 1 | S. cerevisiae deletion strains, locus YMR263W, strain SAP30, active compounds read low 1.01 and 0.995 | S. cerevisiae deletion strains, locus YMR307W, strain GAS1, active compounds read low 1.04 | S. cerevisiae deletion strains, locus YNL067W, strain RPL9B, active compounds read low 1.02 | S. cerevisiae deletion strains, locus YNL071W, strain lat1, active compounds read low 0.998 | S. cerevisiae deletion strains, locus YNL128W, strain TEP1, active compounds read low 1.02 | S. cerevisiae deletion strains, locus YNL153C, strain GIM3, active compounds read low 1.02 and 0.974 | S. cerevisiae deletion strains, locus YNL175C, strain NOP13, active compounds read low 1.02 | S. cerevisiae deletion strains, locus YNL183C, strain NPR1, active compounds read low 0.919 | S. cerevisiae deletion strains, locus YNL197C, strain WHI3, active compounds read low 1.02 | S. cerevisiae deletion strains, locus YNL209W, strain ssb2, active compounds read low 0.997 | S. cerevisiae deletion strains, locus YNL224C, strain SQS1, active compounds read low 1.02 | S. cerevisiae deletion strains, locus YNL233W, strain BNI4, active compounds read low 1.02 | S. cerevisiae deletion strains, locus YNL248C, strain rpa49, active compounds read low 0.994 | S. cerevisiae deletion strains, locus YNL250W, strain rad50, active compounds read low 0.985 | S. cerevisiae deletion strains, locus YNL271C, strain bni1, active compounds read low 0.981 | S. cerevisiae deletion strains, locus YNL298W, strain CLA4, active compounds read low 0.99 | S. cerevisiae deletion strains, locus YNL307C, strain MCK1, active compounds read low 0.993 | S. cerevisiae deletion strains, locus YNL322C, strain KRE1 (second series), active compounds read low 0.996 | S. cerevisiae deletion strains, locus YNL322C, strain KRE1, active compounds read low 1.02 | S. cerevisiae deletion strains, locus YNR049C, strain mso1, active compounds read low 1 | S. cerevisiae deletion strains, locus YNR052C, strain pop2, active compounds read low 0.989 | S. cerevisiae deletion strains, locus YOL006C, strain TOP1, active compounds read low 1.02 | S. cerevisiae deletion strains, locus YOL012C, strain htz1 0.782 | S. cerevisiae deletion strains, locus YOL147C, strain pex11, active compounds read low 0.991 | S. cerevisiae deletion strains, locus YOR001W, strain rrp6, active compounds read low 0.99 | S. cerevisiae deletion strains, locus YOR061W, strain CKA2, active compounds read low 1.02 | S. cerevisiae deletion strains, locus YOR069W, strain VPS5, active compounds read low 1.01 | S. cerevisiae deletion strains, locus YOR070C, strain gyp1, active compounds read low 0.999 | S. cerevisiae deletion strains, locus YOR080W, strain dia2, active compounds read low 1.01 | S. cerevisiae deletion strains, locus YOR083W, strain WHI5 (second series), active compounds read low 0.985 | S. cerevisiae deletion strains, locus YOR083W, strain WHI5, active compounds read low 0.983 | S. cerevisiae deletion strains, locus YOR106W, strain vam3, active compounds read low 0.986 | S. cerevisiae deletion strains, locus YOR136W, strain idh2, active compounds read low 0.992 | S. cerevisiae deletion strains, locus YOR144C, strain elg1, active compounds read low 0.99 | S. cerevisiae deletion strains, locus YOR184W, strain ser1, active compounds read low 0.98 | S. cerevisiae deletion strains, locus YOR231W, strain MKK1, active compounds read low 0.973 | S. cerevisiae deletion strains, locus YOR265W, strain rbl2, active compounds read low 1 | S. cerevisiae deletion strains, locus YOR270C, strain vph1, active compounds read low 0.993 | S. cerevisiae deletion strains, locus YOR290C, strain snf2, active compounds read low 0.928 | S. cerevisiae deletion strains, locus YOR316C, strain cot1, active compounds read low 0.989 | S. cerevisiae deletion strains, locus YPL051W, strain arl3, active compounds read low 0.988 | S. cerevisiae deletion strains, locus YPL055C, strain LGE1, active compounds read low 1.04 | S. cerevisiae deletion strains, locus YPL078C, strain atp4, active compounds read low 0.983 | S. cerevisiae deletion strains, locus YPL106C, strain sse1, active compounds read low 0.989 | S. cerevisiae deletion strains, locus YPL240C, strain hsp82, active compounds read low 1.01 | S. cerevisiae deletion strains, locus YPL241C, strain CIN2, active compounds read low 1.01 | S. cerevisiae deletion strains, locus YPL256C, strain CLN2, active compounds read low 0.99 | S. cerevisiae deletion strains, locus YPR119W, strain clb2, active compounds read low 0.988 | S. cerevisiae deletion strains, locus YPR141C, strain kar3, active compounds read low 0.975 | S. cerevisiae deletion strains, locus YPR163C, strain tif3, active compounds read low 0.984 | S. cerevisiae deletion strains, locus YPR167C, strain met16, active compounds read low 0.987 | S. cerevisiae deletion strains, strain wtn01, active compounds read low 0.97 | S. cerevisiae strains, strain wild type, active compounds read low 1.01
